{"source": "PubChem BioAssay (Tox21)", "note": "Results filed as inconclusive are left out. Values without a mark were called inactive. Active and inactive are the calls of the source. Calls follow the shape of the dose curve; as a rule, active = well fitted activation curve with a large enough effect in the signal ratio in the repeat runs (not every such curve was filed as active); inconclusive = weak or mixed curves, or effect the other way; inactive = flat fitted curve, though single readings scatter; the % refers to the signal ratio. % is scaled to controls: 0 for no effect and ±100 for the full control effect."}
{"target": "Bile acid receptor (Homo sapiens) (UniProt Q96RI1)", "sequence (Q96RI1 whole entry, looked up)": "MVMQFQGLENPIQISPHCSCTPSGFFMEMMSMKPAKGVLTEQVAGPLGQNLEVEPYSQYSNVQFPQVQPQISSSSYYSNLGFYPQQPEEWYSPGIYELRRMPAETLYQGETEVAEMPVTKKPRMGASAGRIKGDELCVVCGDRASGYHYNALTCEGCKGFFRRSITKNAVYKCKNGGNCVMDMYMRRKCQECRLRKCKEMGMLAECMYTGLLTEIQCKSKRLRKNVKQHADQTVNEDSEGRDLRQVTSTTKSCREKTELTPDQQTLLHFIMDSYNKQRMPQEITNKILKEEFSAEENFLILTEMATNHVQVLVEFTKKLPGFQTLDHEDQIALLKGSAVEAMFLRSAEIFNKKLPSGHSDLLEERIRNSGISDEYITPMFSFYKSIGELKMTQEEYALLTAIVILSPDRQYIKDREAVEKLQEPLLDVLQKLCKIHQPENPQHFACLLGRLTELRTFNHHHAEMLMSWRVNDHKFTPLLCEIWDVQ", "test": "qHTS assay to identify small molecule agonists of the farnesoid-X-receptor (FXR) signaling pathway (AID 743220)", "conditions": "HEK293T FXR-UAS-bla, beta-lactamase FRET ratio, 16 h; series mostly up to 62.6 µM; activation: at the top concentration", "description": "National Center for Advancing Translational Sciences [NCATS]\nNIH Chemical Genomics Center [NCGC]\nU.S. Environmental Protection Agency [EPA]\nNational Institutes of Environmental Health Sciences [NIEHS]\nNational Toxicology Program [NTP]\nU.S. Food and Drug Administration [FDA]\nThe farnesoid-X-receptor (FXR), a nuclear hormone receptor, is highly expressed in liver, intestine, kidney and adrenal cortex. Natural ligands of FXR are the bile acids (Cholic acid, Chenodeoxy cholic acid etc). FXR is an important regulator of diverse metabolic pathways, including the bile acid homeostasis, lipid and glucose metabolisms. FXR regulates the expression of target genes by binding either as a monomer or as a heterodimer with the retinoid X receptor (RXR). Numerous studies have reported that FXR exerts protective function during cholestasis, diabetes, liver regeneration, and cancer. To identify compounds that activate FXR signaling, GeneBLAzer FXR-UAS-bla HEK 293T cell line (Invitrogen, Carlsbad, CA) containing a beta-lactamase reporter gene under the control of a UAS response element was used to screen the Tox21 10K compound library.\nTox21 Assay Protocol Summary:\nFXR-bla cells were dispensed at 5000 cells/5uL/well in 1536-well black wall/clear bottom plates using a Multidrop Combi (Thermo Fisher Scientific, Waltham, MA) dispenser. After the assay plates were incubated at 37C and 5% CO2 for 5 h, 23 nL of compounds dissolved in DMSO, positive controls or DMSO only was transferred to the assay plate by a Pintool station (Kalypsys, San Diego, CA). The assay plates were incubated at 37C for 16 h. After 1 uL of LiveBLAzerTM B/G FRET substrate was added using a Bioraptr Flying Reagent Dispenser (FRD) workstation (Beckman Coulter, Indianapolis, IN), the plates were incubated at room temperature for 2 h, and fluorescence intensity was measured by an Envision plate reader (PerkinElmer, Shelton, CT).", "units": {"activation": "%"}}
{"smiles": "O=C(O)Cn1c(=O)n(Cc2ccc(Br)cc2F)c(=O)c2ccc(Cl)cc21", "outcome": "inactive"}
{"smiles": "CCCCC(C=O)CC", "note": "(stereo not given)", "outcome": "inactive"}
{"smiles": "COc1ccc([N+](=O)[O-])cc1N", "outcome": "inactive"}
{"smiles": "CCOCCOCCOCCO", "outcome": "inactive"}
{"smiles": "CC(=O)CC(C)(C)O", "outcome": "inactive"}
{"smiles": "CCCCCCCCCCO", "outcome": "inactive"}
{"smiles": "CCNc1ccccc1", "outcome": "inactive"}
{"smiles": "CCO[Si](CCCN)(OCC)OCC", "activation": 1.85}
{"smiles": "COC(=O)CCCC(=O)OC", "outcome": "inactive"}
{"smiles": "CC(C)OP(=O)(CP(=O)(OC(C)C)OC(C)C)OC(C)C", "outcome": "inactive"}
{"smiles": "CC(C)CC(=O)CC(C)CC(C)C", "note": "(stereo not given)", "outcome": "inactive"}
{"smiles": "CN(C)c1ccc(Cc2ccc(N(C)C)cc2)cc1", "outcome": "inactive"}
{"smiles": "O=C(O)c1ccc(S(=O)(=O)N(Cl)Cl)cc1", "outcome": "inactive"}
{"smiles": "CCCCCCCCCCCC(=O)OC", "outcome": "inactive"}
{"smiles": "CCOC(=O)c1ccc(N)cc1", "outcome": "inactive"}
{"smiles": "CC(=O)c1ccc(O)cc1", "outcome": "inactive"}
{"smiles": "OCc1cccc(Oc2ccccc2)c1", "outcome": "inactive"}
{"smiles": "CC(=O)OC1CC(C)OC(C)O1", "note": "(stereo not given)", "outcome": "inactive"}
{"smiles": "CSc1ccc(Cl)cc1", "outcome": "inactive"}
{"smiles": "c1ccc2c(c1)Cc1ccccc1-2", "outcome": "inactive"}
{"smiles": "CNC(=O)Oc1ccc2c(c1)[C@]1(C)CCN(C)[C@@H]1N2C", "outcome": "inactive"}
{"smiles": "COc1ccc(N)c(C)c1", "outcome": "inactive"}
{"smiles": "CCO[Si](CCC#N)(OCC)OCC", "outcome": "inactive"}
{"smiles": "OC1C(O)C(O)C(O)C(O)C1O", "note": "(stereo not given)", "outcome": "inactive"}
{"smiles": "O=C1C(c2[nH]c3ccccc3c2O)=Nc2ccccc21", "outcome": "inactive"}
{"smiles": "CC(C)=CCl", "outcome": "inactive"}
{"smiles": "C=CCc1ccc(OC)c(OC)c1", "outcome": "inactive"}
{"smiles": "O=S(=O)(O)c1ccc(N=Nc2c(O)ccc3cc(S(=O)(=O)O)ccc23)cc1", "outcome": "inactive"}
{"smiles": "CC(C)(C#N)c1cc(Cn2cncn2)cc(C(C)(C)C#N)c1", "outcome": "inactive"}
{"smiles": "CC(C)CC(C)O", "note": "(stereo not given)", "outcome": "inactive"}
{"smiles": "O=S(=O)(O)c1ccccc1", "outcome": "inactive"}
{"smiles": "CC(C)OC(=O)COc1ccc(Cl)cc1Cl", "outcome": "inactive"}
{"smiles": "C[Si]1(C)O[Si](C)(C)O[Si](C)(C)O[Si](C)(C)O1", "outcome": "inactive"}
{"smiles": "c1ccc(Oc2ccccc2)cc1", "outcome": "inactive"}
{"smiles": "NC(=S)NNC(N)=S", "outcome": "inactive"}
{"smiles": "CC(CCl)OP(=O)(OC(C)CCl)OC(C)CCl", "note": "(stereo not given)", "activation": 1.4}
{"smiles": "O=[N+]([O-])c1ccc2nc[nH]c2c1", "outcome": "inactive"}
{"smiles": "CC(C)(Oc1ccc(CCNC(=O)c2ccc(Cl)cc2)cc1)C(=O)O", "outcome": "inactive"}
{"smiles": "CC(C)c1cccc(C(C)C)c1", "outcome": "inactive"}
{"smiles": "CCOC(=O)n1ccn(C)c1=S", "outcome": "inactive"}
